From ChEMBL document CHEMBL4513216, “Probing the Open Global Health Chemical Diversity Library for Multistage-Active Starting Points for Next-Generation Antimalarials” (ACS Infect Dis, 2020)
The campaign covered roughly 68,000 compounds. About 2,700 (4%) showed an effect of 50% or more. The list comes from a sample in which strong results are over-represented; it also holds similar structures and randomly drawn compounds.

tested on: Plasmodium berghei; test: Screen against P. berghei liver stage (PbLuc), transformed with Luciferase, at 2uM; assay type: functional, HepG2; details: tested at 2 uM

Which INHIBITION does the source give for `Cc1cc(-c2cnn(CCNC(=O)C3CC3)c2C2CC2)on1` here?
The INHIBITION was -39.92%.

For `CNc1cc(C)nc(C2COCCN2CCc2ccccc2)n1` (configuration not stated), which INHIBITION is on record?
The INHIBITION was -3.96%.

With `CCc1csc(CNC2CCN(Cc3ccccc3)C2)n1` (configuration not stated) as the molecule, how does the INHIBITION read?
The INHIBITION was 50.59%.

For `COc1ccc(CNCC2CCN(CC(C)O)CC2)c2ccccc12` (configuration not stated), which INHIBITION is on record?
The INHIBITION was 7.54%.

`CC(C)Cn1cncc1CNC1CCSC1` (configuration not stated) was tested. Which INHIBITION did it give?
The INHIBITION was -18.33%.

`COCCN(Cc1ccc(C)o1)C(=O)Nc1nnc2ccccn12` was tested. Which INHIBITION did it give?
The INHIBITION was 33.9%.

`COc1c(CNC2CCCOc3ccccc32)c(C)nn1C` (configuration not stated) was tested. Which INHIBITION did it give?
Its INHIBITION is -18.88%.

`Cc1ccc(-c2cc(N)c(=O)n(C(C)C(=O)NCC3CCCCC3)n2)s1` (configuration not stated) was tested. Which INHIBITION did it give?
Its INHIBITION is -1.07%.

With `O=C(NCCc1nnc2n1CCC2)NCC1(c2ccc(F)cc2)CC1` as the molecule, how does the INHIBITION read?
The INHIBITION was 81.42%.

Which INHIBITION does the source give for `Cc1ccc(C(=O)NCCN2CCOCC2)c(=O)[nH]1` here?
Its INHIBITION is -84.65%.

With `Cc1cnc2n(c1=O)CC(C(=O)NCc1ccccc1Cl)CS2` (configuration not stated) as the molecule, how does the INHIBITION read?
Its INHIBITION is 39.58%.

With `O=C(c1cc(C2CC2)no1)N1C[C@@H]2CC[C@H]1CN(Cc1ccccn1)C2` as the molecule, how does the INHIBITION read?
The INHIBITION was -62.92%.

For `OCCOCc1n[nH]c2c1CN(Cc1ccccn1)C2`, which INHIBITION is on record?
Its INHIBITION is 2.69%.

For `Cc1cc(C(F)(F)F)nn1CCNC(=O)C(C)n1ccnc1C(C)C` (configuration not stated), which INHIBITION is on record?
Its INHIBITION is -4.93%.

`CCCS(=O)(=O)N1CCOC2(CCCN(c3ccccn3)C2)C1` (configuration not stated) was tested. Which INHIBITION did it give?
The INHIBITION was 2.39%.

With `Cc1ccc(OCC2CCCN(C(=O)CN3CCOCC3)C2)cc1` (configuration not stated) as the molecule, how does the INHIBITION read?
Its INHIBITION is 38.67%.

Which INHIBITION does the source give for `CC(=O)N1Cc2ccccc2C[C@H]1C(=O)N(C)Cc1ccccn1` here?
Its INHIBITION is 58.12%.

Which INHIBITION does the source give for `Cc1ccc(-c2ncc(CNc3cnccc3CO)s2)cc1` here?
The INHIBITION was -13.13%.

How did the INHIBITION turn out when `O=C(CN1CCN(c2ncnc3cccc(F)c23)CC1)N1CCCC1` was run?
The INHIBITION was -11.35%.

For `NC(=O)c1cc2c(nc1N)CCN(C(=O)C1CCCCC1)C2`, which INHIBITION is on record?
The INHIBITION was 6.97%.

Which INHIBITION does the source give for `COc1ccc(Cl)cc1CC(=O)NS(=O)(=O)c1ccc(C(N)=O)cc1` here?
The INHIBITION was 58.96%.

Which INHIBITION does the source give for `O=C(NCCCO)Nc1cccc(Cl)c1F` here?
The INHIBITION was -5.28%.

For `CC(C)C(=O)NCCNC(=O)C12CCC(=O)N1c1cc(Cl)ccc1S2` (configuration not stated), which INHIBITION is on record?
The INHIBITION was 79.21%.

How did the INHIBITION turn out when `COc1cccc(CN(Cc2ccco2)Cc2cnc(C)n2C)c1` was run?
Its INHIBITION is -4.04%.

`O=C(c1ccc[nH]1)N1CCc2c(COCc3ccncc3)cncc2C1` was tested. Which INHIBITION did it give?
The INHIBITION was -18.76%.

Which INHIBITION does the source give for `CCN1C[C@H]2[C@@H](C1)N(C(=O)Cc1ccsc1)CC[C@H]2OC` here?
The INHIBITION was 48.52%.

Which INHIBITION does the source give for `CN(C)C(=O)N1CCn2c(Cn3cccn3)cnc2C1` here?
The INHIBITION was 25.4%.

`Cc1cccc(C(C(=O)N(C)Cc2ccon2)N(C)C)c1` (configuration not stated) was tested. Which INHIBITION did it give?
The INHIBITION was -2.69%.

`FC(F)(F)c1ccc2[nH]c([C@H]3CCNC3)nc2c1` was tested. Which INHIBITION did it give?
The INHIBITION was 62.8%.

`CCSCC(C)NCc1nc(-c2cccnc2)no1` (configuration not stated) was tested. Which INHIBITION did it give?
Its INHIBITION is -15.07%.

With `CC(=O)NCCNC(=O)c1cnc2c(c1)nc(-c1ccccc1Cl)n2C` as the molecule, how does the INHIBITION read?
The INHIBITION was -5.51%.

How did the INHIBITION turn out when `Cc1cccc(NCCNc2ccc(C#N)cn2)n1` was run?
The INHIBITION was 60.79%.

`CN(Cc1ncnn1C)C(=O)CCCn1ccc2cc(Cl)ccc21` was tested. Which INHIBITION did it give?
Its INHIBITION is 57.23%.

How did the INHIBITION turn out when `CN(C)C(c1ccccn1)C1CCC(CNC(=O)CC2CCCC2)CC1` (configuration not stated) was run?
The INHIBITION was 0.64%.

With `O=C(NCCn1cccc1)C1CCC(=O)N(C2CCCC2)C1` (configuration not stated) as the molecule, how does the INHIBITION read?
Its INHIBITION is 10.75%.

`COc1ccnc(N2CCN(C(=O)COCC(F)(F)F)CC2)n1` was tested. Which INHIBITION did it give?
Its INHIBITION is 4.19%.

`CC(C)NC(=O)Nc1ccc(-c2nc3c([nH]2)CCNC3)cc1` was tested. Which INHIBITION did it give?
The INHIBITION was -35.22%.

How did the INHIBITION turn out when `O=C1CCCc2[nH]c(=O)c(C(=O)N(CC3CCCCC3)C3CC3)cc21` was run?
The INHIBITION was 67.44%.

Which INHIBITION does the source give for `CCN(Cc1c(F)cccc1Cl)c1cc(C2CCNCC2)nc(C)n1` here?
Its INHIBITION is 23.76%.

How did the INHIBITION turn out when `COc1ccc(C(=O)NS(=O)(=O)c2cncc(Br)c2)cc1OC` was run?
The INHIBITION was -10.6%.

With `c1cncc(COCC2CN(Cc3ccsc3)Cc3ccnn3C2)c1` (configuration not stated) as the molecule, how does the INHIBITION read?
The INHIBITION was -10.99%.

`CCOCC1CN(C(=O)Cc2ccsc2)Cc2ccnn2C1` (configuration not stated) was tested. Which INHIBITION did it give?
The INHIBITION was 21.77%.

`O=C(O)c1c(-c2cccnc2)ncc2c1CCN(CC1CCOC1)C2` (configuration not stated) was tested. Which INHIBITION did it give?
Its INHIBITION is 21.13%.

With `COC(=O)[C@H](CCSC)NC(=O)Cc1c(C)nn(-c2ccccc2)c1C` as the molecule, how does the INHIBITION read?
The INHIBITION was 4.89%.

Which INHIBITION does the source give for `O=C(NC1CCCC1)O[C@H]1COCCN(c2nc3ccccc3s2)C1` here?
Its INHIBITION is 51.26%.

How did the INHIBITION turn out when `Cc1cnn(CC2CN(c3nnc(C)c(C)c3C#N)CCO2)c1` (configuration not stated) was run?
The INHIBITION was 54.2%.

For `CC(CNC(=O)c1c[nH]nn1)Oc1cccc(Br)c1` (configuration not stated), which INHIBITION is on record?
Its INHIBITION is -10.85%.

With `O=C(c1ccoc1)N1CCOCC2(CCN(Cc3cccs3)C2)C1` (configuration not stated) as the molecule, how does the INHIBITION read?
The INHIBITION was 3.11%.

`Cc1ccc2nc(CN3CCN(C4CCCC4)C(=O)C3)cc(O)c2c1` was tested. Which INHIBITION did it give?
The INHIBITION was -87.32%.

How did the INHIBITION turn out when `CCc1nc(CN2CCN(C(=O)c3cc(C)no3)CC2)cs1` was run?
Its INHIBITION is 36.73%.

How did the INHIBITION turn out when `Cc1ncccc1NC(=O)[C@H]1C[C@@H]2CCN(Cc3ccsc3)C[C@H]2O1` was run?
The INHIBITION was -30.39%.

`COCCCN1C(=O)CC[C@H]2CN(Cc3ncc[nH]3)CC[C@H]21` was tested. Which INHIBITION did it give?
The INHIBITION was 50.59%.

For `Cc1n[nH]c(C)c1CCCN(C)Cc1c[nH]nc1-c1ccc(F)cc1`, which INHIBITION is on record?
The INHIBITION was -87.47%.

`Cc1noc(C)c1CC(=O)N1CCC(Nc2cccnn2)CC1` was tested. Which INHIBITION did it give?
The INHIBITION was -57.89%.

With `Cc1ccc(OCC(C)NS(C)(=O)=O)cc1C` (configuration not stated) as the molecule, how does the INHIBITION read?
Its INHIBITION is 52.85%.

With `Cc1ccc(C(=O)O)cc1S(=O)(=O)N(CC(C)O)c1ccccc1` (configuration not stated) as the molecule, how does the INHIBITION read?
The INHIBITION was 11.33%.

With `CC(C)c1nccn1C(C)C(=O)NC1CCN(S(C)(=O)=O)CC1` (configuration not stated) as the molecule, how does the INHIBITION read?
Its INHIBITION is 8.13%.

With `COCCN1C[C@@H]2CCCO[C@@H]2[C@H](N(C)Cc2ccco2)C1` as the molecule, how does the INHIBITION read?
Its INHIBITION is 45.82%.

For `Nc1nnc(SCc2cc(=O)n3c4c(sc3n2)CCCC4)[nH]1`, which INHIBITION is on record?
Its INHIBITION is -0.04%.

With `CN(C)Cc1cccc(C(=O)N2CCCC(n3cncn3)C2)c1` (configuration not stated) as the molecule, how does the INHIBITION read?
The INHIBITION was 21.39%.

Which INHIBITION does the source give for `CC(C)OCCN(Cc1cccc(O)c1)C1CCC(O)CC1` (configuration not stated) here?
Its INHIBITION is 11.78%.

With `COc1ccc(C(C)NC(=O)Nc2nnc(C)s2)c(OC)c1` (configuration not stated) as the molecule, how does the INHIBITION read?
The INHIBITION was 58.69%.

For `CC(C)NC(=O)N1CCc2onc(C(=O)Nc3cccnc3)c2C1`, which INHIBITION is on record?
The INHIBITION was 18.87%.

Which INHIBITION does the source give for `Cc1nccn1-c1nccnc1C1CCCN(C)C1` (configuration not stated) here?
Its INHIBITION is 1.75%.

How did the INHIBITION turn out when `Cc1nnc(N2C[C@@H]3CCCO[C@@H]3[C@H](N3CCCC3=O)C2)s1` was run?
Its INHIBITION is 21.57%.

`CN(CC(=O)N(CCC#N)c1ccccc1)C1CCc2ccccc21` (configuration not stated) was tested. Which INHIBITION did it give?
The INHIBITION was -25.33%.

With `O=C(CCC1CCCC1)N1CCC(c2cc3ncccc3c(O)n2)CC1` as the molecule, how does the INHIBITION read?
Its INHIBITION is 22.39%.
